About 79,000 compounds went through this panel and 15% of them were active in at least one assay; those are over-represented in the sample as a whole. Values without a mark were called inactive. The source made the active and inactive calls. No stated cut-off is given here; in the data, active means growth inhibition above about 70%; inactive means the rest.
Assay: NCI Yeast Anticancer Drug Screen. Data for the sgs1 strain (AID 173);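 further: 0% = growth of vehicle-only control cultures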
Settings: S. cerevisiae sgs1 mutant, active compounds read high
Procedure: Growth inhibition of yeast strains with defined genetic alterations is measured as a screen for potential anti-cancer activity. Selected strains with alterations in DNA damage repair or cell cycle control were exposed to compounds and growth inhibition was measured relative to vehicle treated controls. The strain used in this assay is sgs1

CCCCCCCN1C(=O)c2ccccc2C1=O
growth inhibition (at 1.2 µM): 0% | growth inhibition (at 3.7 µM): -1% | growth inhibition (at 11.0 µM): 2% | growth inhibition (at 33.0 µM): 14% | growth inhibition (at 100.0 µM): 44%

CN(CCOc1ccc(Cl)cc1)CCOc1ccc(Cl)cc1
growth inhibition (at 1.2 µM): 18% | growth inhibition (at 3.7 µM): 23% | growth inhibition (at 11.0 µM): 48% | growth inhibition (at 33.0 µM): 98% (active) | growth inhibition (at 100.0 µM): 99% (active)

c1ccc(-c2cc(C3CO3)c3ccccc3n2)cc1 (stereo not given)
growth inhibition (at 1.2 µM): 0% | growth inhibition (at 3.7 µM): 1% | growth inhibition (at 11.0 µM): 19% | growth inhibition (at 33.0 µM): 80% (active) | growth inhibition (at 100.0 µM): 98% (active)

CC(C)(Br)C(=O)/C=C/c1ccccc1
growth inhibition (at 1.2 µM): 24% | growth inhibition (at 3.7 µM): 50% | growth inhibition (at 11.0 µM): 66% | growth inhibition (at 33.0 µM): 70% (active) | growth inhibition (at 100.0 µM): 80% (active)

O=[N+]([O-])/C=C/c1cc2ccc3ccccc3c2[nH]1
growth inhibition (at 1.2 µM): 39% | growth inhibition (at 3.7 µM): 72% (active) | growth inhibition (at 11.0 µM): 89% (active) | growth inhibition (at 33.0 µM): 94% (active) | growth inhibition (at 100.0 µM): 92% (active)

CC1=CC(C)(C)SC(SSSC2=NC(C)=CC(C)(C)S2)=N1
growth inhibition (at 1.2 µM): -4% | growth inhibition (at 3.7 µM): -2% | growth inhibition (at 11.0 µM): 0% | growth inhibition (at 33.0 µM): 14% | growth inhibition (at 100.0 µM): 89% (active)

O=C1C(CCSc2ccccc2)C(=O)N(c2ccccc2)C1c1ccccc1 (stereo not given)
growth inhibition (at 1.2 µM): 7% | growth inhibition (at 3.7 µM): 15% | growth inhibition (at 11.0 µM): 44% | growth inhibition (at 33.0 µM): 96% (active) | growth inhibition (at 100.0 µM): 87% (active)

CCCCCCCCN1COCC(COc2ccccc2C)OC1 (stereo not given)
growth inhibition (at 1.2 µM): -3% | growth inhibition (at 3.7 µM): -2% | growth inhibition (at 11.0 µM): 0% | growth inhibition (at 33.0 µM): 22% | growth inhibition (at 100.0 µM): 99% (active)
